For 4 compounds, outcome results are on record in PubChem BioAssay AID588443 (Southern Research Specialized Biocontainment Screening …, 2011).

Each structure is given as a SMILES string. Measured potencies and affinities stand elsewhere. Inconclusive results are not listed. The source made the active and inactive calls. No rule for the calls is given here.

The assay is described as follows: THP-1 cell cytotoxicity, cytotoxicity control, set 5 (AID 588443). As to conditions: THP-1 cell viability, cytotoxicity CC50; series mostly up to 100 µM.
Regarding `CCOC(=O)CSc1ncnc2c1cnn2-c1ccccc1`, the outcome was inactive.
In the case of `COC(=O)CSc1ncnc2c1cnn2-c1ccc(C)cc1C`, the compound was classed as inactive.
The value for `CCOC(=O)CSc1ncnc2c1cnn2-c1ccc(C)cc1C` was “inactive”; that for `COc1ccc(N2CCN(C(=O)c3ccc(CNc4c(N5CCOCC5)c(=O)c4=O)cc3)CC2)cc1` was “inactive”.
